Reference: PubChem BioAssay AID651919 (Sanford-Burnham Center for Chemical Genomics, 2012)

Target: C-X-C chemokine receptor type 6 (Homo sapiens) (UniProt O00574)
Assay: CXCR6 and CXCR5 receptor antagonist panel, profiling panel, selectivity assay for CXCR6 antagonist project, cell-based, CHO-K1 PathHunter beta-arrestin, luminescence, set 4 (AID 651919)
Conditions: run 3, at 79 µM (top of the series)

Sequence of C-X-C chemokine receptor type 6 (Homo sapiens) (O00574 whole entry, looked up): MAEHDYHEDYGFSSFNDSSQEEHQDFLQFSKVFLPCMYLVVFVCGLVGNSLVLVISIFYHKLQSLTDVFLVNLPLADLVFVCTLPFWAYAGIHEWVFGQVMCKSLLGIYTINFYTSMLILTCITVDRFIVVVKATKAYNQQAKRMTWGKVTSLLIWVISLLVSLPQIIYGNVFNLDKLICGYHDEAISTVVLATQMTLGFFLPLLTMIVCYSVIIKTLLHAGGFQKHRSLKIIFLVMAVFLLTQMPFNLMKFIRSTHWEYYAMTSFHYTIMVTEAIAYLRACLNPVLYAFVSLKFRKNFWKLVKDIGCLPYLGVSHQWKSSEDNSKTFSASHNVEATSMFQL

With COc1cc(C(=O)NC2CC3CCCC(C2)N3CC(=O)Nc2ccccc2Cl)cc(OC)c1OC (configuration not stated) the inhibition was 99.1%.

COc1cc(C(=O)NC2CC3CCCC(C2)N3CC(=O)Nc2ccccc2)cc(OC)c1OC (configuration not stated) showed an inhibition of 92.7%.
